ALR inh – human ALR oxidase inhibition via reduced H2O2; purified ALR, DTT oxidation, H2O2 HRP-luminol luminescence; actives 3.8% (n = 290,000); inhibition, % (no concentration beside the values);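 active = mean replicate inhibition above about 79%, with every replicate also reaching it, limit read from the data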
PolyA inh – yeast polyadenylation inhibition | AID 1875 | activity score, % at 12 µM | actives 0.02% (n = 300,000) | S. cerevisiae SKY197-pL101 polyadenylation reporter, beta-gal luminescence; efflux-impaired pdr1/pdr3 knockout yeast; score 100 = 6 SD above DMSO;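 active = lowest replicate activity score at least 50, where 100 means six control SD above control mean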;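 note: yeast exposed to compound for 9 h at 30 °C; higher score means more reporter readthrough which indicates perturbed polyadenylation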
IDE cell inh – cellular human IDE inhibition. HEK cells, FAbetaB cleavage, fluorescence polarization. inhibition, % at 5.59 µM. actives 0.41% (n = 320,000);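 active = percent inhibition above the average of all tested compounds plus 3 SD, set per screening campaign, cut at about 16% in these data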;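 note: IDE supplied by intact live HEK cells; FP after avidin binding of uncleaved biotin substrate so inhibition keeps polarization high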
Target sequence (P14735 whole entry, looked up): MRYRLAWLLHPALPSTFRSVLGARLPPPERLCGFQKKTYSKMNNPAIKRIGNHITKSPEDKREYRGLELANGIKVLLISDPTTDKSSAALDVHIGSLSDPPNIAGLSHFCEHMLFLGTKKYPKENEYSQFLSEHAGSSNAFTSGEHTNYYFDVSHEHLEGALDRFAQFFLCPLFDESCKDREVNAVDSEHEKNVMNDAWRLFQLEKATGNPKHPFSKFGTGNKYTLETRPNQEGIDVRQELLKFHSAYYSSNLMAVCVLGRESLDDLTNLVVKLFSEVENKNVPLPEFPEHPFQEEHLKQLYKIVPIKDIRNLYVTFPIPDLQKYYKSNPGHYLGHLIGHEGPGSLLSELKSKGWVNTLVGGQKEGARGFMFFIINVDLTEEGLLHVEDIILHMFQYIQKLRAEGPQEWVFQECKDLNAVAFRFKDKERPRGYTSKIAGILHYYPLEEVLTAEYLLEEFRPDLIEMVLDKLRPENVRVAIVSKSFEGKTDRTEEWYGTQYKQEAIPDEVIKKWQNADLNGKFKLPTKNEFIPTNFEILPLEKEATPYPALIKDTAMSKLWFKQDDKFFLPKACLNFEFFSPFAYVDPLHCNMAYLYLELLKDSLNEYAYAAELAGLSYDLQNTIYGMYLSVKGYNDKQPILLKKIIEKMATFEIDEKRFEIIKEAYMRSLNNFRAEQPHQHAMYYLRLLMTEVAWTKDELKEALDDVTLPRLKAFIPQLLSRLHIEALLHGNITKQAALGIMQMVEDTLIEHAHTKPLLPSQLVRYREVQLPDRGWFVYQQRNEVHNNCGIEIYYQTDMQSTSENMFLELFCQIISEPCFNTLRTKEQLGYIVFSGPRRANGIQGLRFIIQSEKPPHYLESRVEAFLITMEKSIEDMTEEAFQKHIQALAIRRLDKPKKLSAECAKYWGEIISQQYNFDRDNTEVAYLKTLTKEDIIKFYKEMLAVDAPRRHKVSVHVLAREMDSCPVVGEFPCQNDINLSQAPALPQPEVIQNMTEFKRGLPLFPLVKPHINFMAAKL
CaV13 ICDI inh – Disruptors of the CACNA1D IQ motif to Ca2+-dependent inactivation inhibitor domain association, primary screening, Förster resonance energy transfer in intact living …; HEK cells, CFP/YFP FRET ICDI-IQ, plate reader, 10 min; percent FRET-ratio fall versus neutral wells; inhibition, % at 12.3 µM; actives 0.098% (n = 340,000);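 active = mean replicate inhibition of at least 30% and at least 1% of replicates passing that level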
PfM18AAP inh-1 – blocks P. falciparum M18 aspartyl aminopeptidase | actives 1.2% (n = 290,000) | recombinant PfM18AAP, H-Glu-NHMec fluorogenic cleavage | AID 1822 | inhibition, % at 7.35 µM;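 active = inhibition above the campaign mean inhibition over all tested compounds plus 3 SD, cut at about 28% in these data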
IDE act – boosts human insulin-degrading enzyme activity in HEK cells. actives 0.073% (n = 340,000). FAbeta-B cleavage, fluorescence polarization; 0% vehicle, 100% cell-free pure enzyme wells. activation, % at 5.96 µM;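 active = activation above the mean of all tested compounds plus 3 SD, set per screening campaign, cut at about 17% in these data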
PfM18AAP inh-2 – confirmation of Plasmodium falciparum M18 aspartyl aminopeptidase inhibitors. inhibition, % at 7.35 µM. AID 2170. recombinant PfM18AAP, H-Glu-NHMec fluorogenic cleavage. shares compounds with PfM18AAP inh-1. actives 28% (n = 2,400);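 active = mean inhibition over replicate wells above the hit cutoff set for the earlier primary screen, cut at about 29% in these data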
CTSL1 counter – counter-screen for PFM18AAP inhibitors: confirmation of human cathepsin L inhibitors; shares compounds with PfM18AAP inh-1; inhibition, % at 5.96 µM; AID 2178; 2,400 tested, under 10 active; purified cathepsin L1, Z-Leu-Arg-MCA fluorescence;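 active = average inhibition across replicates above the hit cutoff set in the earlier primary screen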
Numbers stand for hits; 0 = inactive; ? = inconclusive; - = not tested or not shown. The list is not random: actives were taken first. Their share in the collection is about 4.1%.

SMILES	ALR inh	PolyA inh	IDE cell inh	CaV13 ICDI inh	PfM18AAP inh-1	IDE act	PfM18AAP inh-2	CTSL1 counter
CCOC(=O)C1=C(CSc2nc(-c3ccncc3)ccc2C#N)OC(N)=C(C#N)C1c1ccc(OC)cc1 (stereo not drawn)	-	0	0	-	34	0	0	0
COc1ccc(NC(=O)C2Cc3c(-c4cccc(NC(C)=O)c4)ccnc3O2)cc1 (stereo not drawn)	-	-	-	0	-	-	-	-
OCCCc1ccc(O)c(O)c1	0	0	0	-	45	0	0	0
COc1ccccc1CNc1nc(C)c(C(=O)N(C)C)s1	-	0	-	0	34	0	0	0
C[n+]1cccc(C2C(C#N)=C(N)Oc3c2ccc2ccccc32)c1 (stereo not drawn)	0	0	0	0	37.7	0	0	0
CC(C)(C)CC(=O)O/N=C(\N)c1ccccn1	0	0	0	0	0	0	-	-
O=C(Cc1cccs1)NNC(=S)NCc1ccc(Cl)cc1	0	0	0	0	0	0	-	-
Cc1nccc(-c2cc(-c3ccc(Cl)cc3Cl)no2)n1	0	0	0	0	0	0	-	-
Cc1ccccc1C(=O)NC1CCCN(Cc2ccccc2F)C1 (stereo not drawn)	0	0	0	0	0	0	-	-
S=c1[nH]nc(COc2ccccc2)n1/N=C/C=C/c1ccccc1	0	0	0	0	0	0	-	-
COc1ccc(C(=O)NCc2nnc(SCC(=O)Nc3nnc(C)s3)o2)cc1	99	0	0	0	35	0	0	0
CCOC(=O)c1ccc(S(=O)(=O)NNC(=O)COc2ccc(C)cc2)cc1	0	0	0	0	0	0	-	-
COc1ccc(NC(=O)C(Sc2ccccc2)c2ccccc2)c(OC)c1 (stereo not drawn)	0	0	0	0	0	0	-	-
CC1CCN(c2ccc(/C=N\Nc3nncn3N)cc2[N+](=O)[O-])CC1	0	-	0	0	53	0	0	0
COc1ccc(OC)c(NC(=O)Cc2ccc(NC3=NC4CS(=O)(=O)CC4S3)cc2)c1 (stereo not drawn)	0	0	0	0	0	0	-	-
Cc1ccc(N2CCN(S(=O)(=O)N3CCOCC3)CC2)cc1C	0	0	0	0	0	0	-	-
COc1ccc(O)c(/C=C2/SC(=S)N(Cc3ccccc3)C2=O)c1	0	0	0	0	42	0	0	0
Nc1ccccc1C(=O)Nc1ccc(Cl)cc1Cl	0	0	0	0	0	0	-	-
Nc1cccc(-c2nc3ccccc3[nH]2)c1	0	0	0	0	0	0	-	-
COC(=O)c1ccc(NC(=S)NC2CCCCC2)cc1	0	0	0	0	0	0	-	-
COC(=O)c1cn(Nc2ncc(C(F)(F)F)cc2Cl)c(=O)c2ccccc12	0	0	0	0	0	0	-	-
O=c1c2cn[nH]c2[nH]c(=S)n1-c1ccccc1F	0	0	0	0	57.4	0	0	0
CC(=O)NC1=NC(=O)/C(=C/c2cc(C)n(-c3cccc(C(=O)O)c3)c2C)S1	-	0	-	0	33	-	0	0
Nc1c(C(=O)NCc2cccnc2)sc(=S)n1-c1ccccc1	0	0	0	0	0	0	-	-
COc1ccc(-c2csc(NC(C)=O)n2)cc1OC	0	0	0	0	0	0	-	-
SMILES	ALR inh	PolyA inh	IDE cell inh	CaV13 ICDI inh	PfM18AAP inh-1	IDE act	PfM18AAP inh-2	CTSL1 counter
O=c1[nH]sc2ccccc12	-	0	-	0	50	0	30	0
O=C(Nc1ccc2snnc2c1)N1CCCCC1	?	0	0	0	0	0	-	-
Cc1ccc(C(=O)NCCc2ccc(S(N)(=O)=O)cc2)o1	0	0	0	0	0	0	-	-
NC(=O)c1ccccc1N1CCCCC1	0	0	0	0	0	0	-	-
COc1cc2c(cc1OC)C(c1cc3cccc(C)c3[nH]c1=O)N(C(=O)c1ccco1)CC2 (stereo not drawn)	0	0	0	0	48	0	0	0
COc1ccc(-n2nnc3c(SCC(=O)NCc4ccco4)ncnc32)cc1	-	0	0	0	0	0	-	-
Cc1ccccc1NC(=S)Nn1cnnc1	0	0	0	0	73	0	52	0
Cc1cc(C)c(NC(=S)NCC2CCN(C(C)c3ccccc3)C2)c(C)c1 (stereo not drawn)	0	0	0	0	53	0	0	0
Cc1cccc(NC(=S)Nn2cnnc2)c1C	0	0	0	0	72	0	69	0
CCN(CC)S(=O)(=O)c1cccc(C(=O)N/N=C/c2ccc(O)c(O)c2O)c1	98	-	0	0	42	0	0	0
CC(=O)Nc1ccc(OCC(O)CN2CCN(c3cc(Cl)ccc3C)CC2)cc1 (stereo not drawn)	0	0	0	0	0	0	-	-
Cc1nc(N2C(=O)C(=O)/C(=C(/O)c3ccccc3)C2c2ccco2)sc1C (stereo not drawn)	0	0	0	0	38	0	0	0
COc1cc(NC(=O)C2(C)CCN2C(C)C)cc(OC)c1OC (stereo not drawn)	-	-	-	0	-	-	-	-
O=C1C2C3C=CC(CC3)C2C(=O)N1/N=C/c1ccc(O)c(O)c1 (stereo not drawn)	-	0	0	0	53.7	0	44.6	0
Cc1oc(-c2ccc3c(c2)OCCO3)cc1C(=O)NC(CCC(=O)O)C(=O)O (stereo not drawn)	0	0	0	0	38	0	0	0
O=c1c2cn[nH]c2[nH]c(=S)n1-c1ccccc1Cl	0	0	0	0	37.3	0	0	0
Cc1ccc(S(=O)(=O)NCC(c2cccnc2)N2CCc3ccccc32)cc1 (stereo not drawn)	0	0	0	0	0	0	-	-
Oc1ccccc1N=Cc1c(O)ccc2ccccc12	-	0	-	0	31	0	0	0
Oc1ccccc1NCC(O)Cn1ccc2ccccc21 (stereo not drawn)	?	0	0	0	56	0	0	0
CCOC(=O)c1cnn(-c2nc(OCC)cc(OCC)n2)c1C	0	0	0	0	0	0	-	-
O=C(Nc1ccc(Br)cc1)Nn1cnnc1	0	0	0	0	73.3	0	56.3	0
O=S(=O)(Nc1ccc2c(c1)nc1n2CCN(Cc2ccccc2)C1)c1ccccc1	-	0	0	0	59.7	0	0	0
COc1ccc(/C(C)=N/Nc2nc3ccccc3nc2C)cc1OC	0	0	0	0	39	0	0	0
Cc1ccc(CNC(=O)CN(c2ccc(C(C)C)cc2)S(=O)(=O)c2c(C)noc2C)cc1	0	0	0	0	0	0	-	-
CCOC(=O)c1nc(NNC(C)=O)sc1C	0	0	0	0	37	0	0	0
CC1(C)Cc2c(c(N3CCOCC3)nc3sc(C(=O)Nc4ccc(Cl)cc4)c(N)c23)CO1	-	0	0	0	40	0	0	0
CN(CC(=O)N1CCN(c2ccccc2F)CC1)S(=O)(=O)c1cnc[nH]1	0	0	0	0	0	0	-	-
Cn1c(=O)[nH]c2ncccc21	0	0	0	0	0	0	-	-
Cc1ccc2nc(/C(C#N)=C\c3ccc([N+](=O)[O-])o3)[nH]c2c1	?	-	0	-	0	0	-	-
CC(=O)Oc1cc2oc(=O)cc(C)c2cc1OC(C)=O	89	?	0	0	47	0	75	19
